Experimental findings from PubChem BioAssay AID434973 (Sanford-Burnham Center for Chemical Genomics, 2010) are described below.

One may read the inhibition as the relative decrease from the control value, in per cent.

Out of some 330,000 compounds screened, about 4,900 (1.5%) were called active. This is one part of a sample in which actives are shown more often than they occur.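 How the source made its calls: active means inhibition above about 50% at the single test dose (limit read from the data); inactive means the rest.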

The target of this assay is Sentrin-specific protease 7 (Homo sapiens) (UniProt Q9BQF6). The assay can be described thus: blockers of human SENP7 peptidase activity – biochemical, luminescence, uHTS, primary screen (AID 434973).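 Further: plate controls were DMSO with enzyme for no effect and no enzyme buffer wells for full effect.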 To be noted: recombinant SENP7, Z-RLRGG-aminoluciferin luminescence, 40 min; at 5 µM; stronger effect = higher value.
Take `CCN(CC)S(=O)(=O)c1ccc(C(=O)N2CCN(C3=NS(=O)(=O)c4ccccc43)CC2)cc1`: the inhibition was 0.565% (inactive). Take `O=C(Nc1cccc2ccccc12)c1onc2c1CCCC2`: the inhibition was 64.8% (active). For `COc1ccc(C(C)NC(=O)C2CCCC2)cc1` (stereo unspecified), the inhibition is 1.04% (inactive). Turning to `S=c1[nH]nc(-c2cc(-c3ccccc3)n[nH]2)n1/N=C/c1c2ccccc2cc2ccccc12`, the inhibition is -9.51% (inactive). As for `CCSc1nnc(NC(=O)c2ccc(C)cc2)s1`, the figure is 52.7% (active); as for `CC(=O)Nc1ccccc1NC(=O)c1cc(C)cc(C)c1`, 2.28% (inactive); as for `O=C(CNC(=O)OCc1ccccc1)NC1CCCCNC1=O` (stereo unspecified), 4.12% (inactive).

In the case of `c1c2c(cc3sc(N4CCCCC4)nc13)OCCO2`, the inhibition was 97.8% (active). As to `COC(=O)[C@H](CC(C)C)NC(=O)N1CCCCC1C` (stereo partly specified), the inhibition was 1.79% (inactive). As to `O=C(COC(=O)c1ccco1)Nc1ccc(Cl)cn1`, the inhibition is 4.97% (inactive). For `CC1CN(C(=S)SCC(=O)c2ccccc2)CC(C)O1` (stereo unspecified), the inhibition is 1.97% (inactive). For the compound `CC(C)c1ccc(S(=O)(=O)N2CCC3(CC2)OCCO3)cc1`, the inhibition was 3.85% (inactive). As for `COc1cccc(C(=O)Nc2nnc(S(=O)(=O)N(C)c3ccccc3)s2)c1`, the figure is 2.47% (inactive); as for `Cc1nc2ccccc2nc1N/N=C/c1ccc(O)cc1O`, 7.72% (inactive).

On to `COc1ccc(C(=O)/C=C/Nc2ccccn2)cc1`, for which the inhibition is 99.2% (active). Take `COc1cccc(COC(=O)C2CCN(S(=O)(=O)c3ccc(Cl)cc3)CC2)c1OC`: the inhibition was 11.2% (inactive). Take `CC(NC(=O)Nc1cccc([N+](=O)[O-])c1)c1ccc2c(c1)OCO2` (stereo unspecified): the inhibition is 3.89% (inactive). As to `O=C(Nc1cccc(-c2nnc(-c3ccccc3)o2)c1)C1CCCO1` (stereo unspecified), the inhibition was 1.95% (inactive). With `CC(=O)Nc1cccc(C(=O)OCC(=O)c2ccc3c(c2)OCO3)c1`, the inhibition is 81.4% (active). Then `CCOC(=O)c1cnc(COc2ccccc2Cl)[nH]c1=O`, with -8.27% (inactive); and `COc1ccc(-c2csc(NC(=O)COC(=O)Cc3ccc(Cl)cc3Cl)n2)cc1`, with 4.91% (inactive); and `COc1cc(NC(=O)c2cccs2)ccc1NC(=O)c1ccccc1Cl`, with -1.86% (inactive). For the compound `Cc1ccc(C(=O)NCC(=O)O)s1`, the inhibition was -11.9% (inactive). As for `CCCCC(=O)Nc1c2c(nn1-c1ccc([N+](=O)[O-])cc1)CS(=O)(=O)C2`, the figure is -1.87% (inactive); as for `Cc1c(Br)c([N+](=O)[O-])nn1CC(=O)N1CCN(Cc2ccccc2)CC1`, -3.11% (inactive). For the compound `O=C(Nc1nnc(Cc2ccccc2)s1)c1cnccn1`, the inhibition is 3.97% (inactive). As for `CC(C)Sc1ncnc2c1cnn2-c1ccccc1`, the figure is 45.7% (inactive); as for `Cc1ccccc1N/N=C/c1ccc(N2CCOCC2)cc1`, -3.84% (inactive); as for `Cc1noc(C)c1COC(=O)COc1ccc(-c2ccccc2)cc1`, 6.3% (inactive). Then `N#C/C(C(=S)Nc1ccccc1)=C1/NN=C(N2CCOCC2)N1c1ccccc1`, with -1.15% (inactive); and `c1ccc(-c2cc(-c3ccccc3)[nH]n2)cc1`, with 54.4% (active). As for `Cc1c(Cl)c([N+](=O)[O-])nn1Cc1ccc(C(=O)N/N=C\c2cc(Cl)ccc2O)o1`, the figure is 10.1% (inactive); as for `CCOc1cc(/C=C/C(=O)OCC(=O)NCCN2C(=O)CSC2=O)ccc1OCC(C)C`, 4.69% (inactive); as for `COc1ccc(NC(=O)NN2CCN(C)CC2)c(OC)c1`, 0.214% (inactive).

Regarding `CCOC(=O)c1sc(NC(=O)c2ccncc2)nc1C`, the inhibition is 91.1% (active). In the case of `Cc1csc(SCC(=O)Nc2sccc2C#N)n1`, the inhibition was 94% (active). Turning to `COc1ccc(C(=O)NC(=S)Nc2ccc(Cl)cn2)cc1OC`, the inhibition was -7.53% (inactive). On to `CCCCCCc1cc2cc(-c3nnc(-c4ccccc4)o3)c(=O)oc2cc1O`, for which the inhibition is -10.4% (inactive).

On to `Cc1[nH]n(C)c(=O)c1N=Nc1ccc(S(C)(=O)=O)cc1`, for which the inhibition was 0% (inactive).

In the case of `COc1ccc(C/C(C)=N/NC(=O)c2cc(C)oc2C)cc1`, the inhibition was -5.26% (inactive). Then `COCCCNC(=O)[C@H]1N2C(=O)c3ccccc3C2SC1(C)C` (stereo partly specified), with -7.11% (inactive); and `Cc1cccc(C(=O)OCC(=O)Nc2ccc(F)cc2)c1`, with -5.6% (inactive). As for `O=C(CSc1nnnn1-c1ccc(O)cc1)N1N=C(c2ccc3ccccc3c2)CC1c1ccccc1` (stereo unspecified), the inhibition is 2.06% (inactive).

With `CNC(=S)N/N=C/c1ccc(N2CCOCC2)s1`, the inhibition is 12.6% (inactive). Take `Cc1ccc2cc(/C=N/Nc3ccc(C(=O)O)cc3)c(Cl)nc2c1`: the inhibition was -6.79% (inactive). Then `CCN(CC(=O)NCC(=O)Nc1cccc(C)c1C)Cc1ccccc1`, with 1.52% (inactive); and `Cc1c(NC(=S)NC(=O)CCc2ccccc2)c(=O)n(-c2ccccc2)n1C`, with -7.18% (inactive); and `N/C(=N\OC(=O)CCC1CCCCC1)c1ccccn1`, with 82% (active). `CCOC(=O)C1=NNC2(c3ccc(Cl)cc3)C(=O)N(c3cc(C)cc(C)c3)C(=O)C12` (stereo unspecified): the inhibition is 6.05% (inactive). `Cc1c(Cl)cccc1NC(=O)Nc1ccc(C(=O)N2CCCC2)cc1`: the inhibition was 57% (active). Then `CCOC(=O)c1cc(S(=O)(=O)NCCc2ccc(OC)c(OC)c2)cn1C`, with 7.17% (inactive); and `Cc1nc(-c2ccc(F)cc2)c(CC(=O)N(C)CC(=O)Nc2c(C)cccc2C)s1`, with -11.8% (inactive); and `O=C(NC(Nc1nc2ccc([N+](=O)[O-])cc2s1)(C(F)(F)F)C(F)(F)F)c1ccccc1`, with 3.23% (inactive). `COc1ccc(Cc2nnc(SCC(=O)c3cccc([N+](=O)[O-])c3)n2C)cc1`: the inhibition was 73.6% (active). For the compound `C=CCn1c(SCC(=O)c2c(N)n(C)c(=O)n(C)c2=O)nc2sc(CC)cc2c1=O`, the inhibition is -1.46% (inactive). For `Clc1ccc(Nc2nc(-c3cccs3)cs2)nc1`, the inhibition is 11% (inactive).

Consider `CC(Oc1ccc(F)cc1F)C(=O)/C=C/N(C)C` (stereo unspecified), for which the inhibition was 11.5% (inactive). For the compound `COc1ccccc1N=C(C)C1=C(O)COC1=O`, the inhibition is -4.17% (inactive). `N/C(=N\OC(=O)c1ccc2c(c1)OCO2)c1ccc(Br)cc1`: the inhibition is 71.1% (active). Regarding `O=C(OC1CCOC1=O)c1ccc(-c2nc3ccccc3s2)s1` (stereo unspecified), the inhibition was 96.8% (active).

In the case of `c1ccc2[nH]c(-c3nc4ccccc4[nH]3)nc2c1`, the inhibition was 99.5% (active). On to `Cc1ccnc(-n2sc3ccccc3c2=O)n1`, for which the inhibition was -5.5% (inactive). Regarding `CC(C)(C)c1ccc(/C=C/C(=O)NC2CCS(=O)(=O)C2)cc1` (stereo unspecified), the inhibition was 5.24% (inactive). As for `Cc1c(Cl)cccc1NC(=O)NCCCN1CCCC1=O`, the inhibition was -2.59% (inactive). As for `CC(=O)N1c2ccc(S(=O)(=O)N3CCCC(C(=O)Nc4ccc(C)cc4C)C3)cc2CC1C` (stereo unspecified), the figure is 7.52% (inactive); as for `Brc1ccc(-c2noc(-c3ccccc3)n2)o1`, 88.5% (active). Then `Cc1ccccc1C(=O)N1CCN(c2ccc(NC(=O)c3cccs3)cc2)CC1`, with -2.29% (inactive). Take `Cc1ccc(Nc2ncnc3c2cnn3C)c(C)c1`: the inhibition is -0.763% (inactive). With `Cc1ccc(-c2nc(-c3ccncc3)no2)c(C)c1`, the inhibition was 42.5% (inactive). For `CSc1ccc(/C=N/NC(=O)c2cccc(Cl)c2)cc1`, the inhibition was 96% (active). As for `O=C(NCCc1cccc(F)c1)C1CCCN(c2nc3ccccc3s2)C1` (stereo unspecified), the figure is 7.46% (inactive); as for `CC(Oc1ccc(Br)cc1Br)C(=O)NC1CCCC1` (stereo unspecified), 4.39% (inactive). In the case of `CCCCC(CC)C(=O)Nc1ccc(Cl)cn1` (stereo unspecified), the inhibition was -1.33% (inactive). Take `CCCCn1nc(C(=O)N2CCc3ccccc32)c2ccccc2c1=O`: the inhibition was 2.25% (inactive). `CCNC(=O)CC1C(=O)N(c2ccc(F)cc2)C(=O)N1CCc1sccc1C` (stereo unspecified): the inhibition is 7.13% (inactive). In the case of `CNC(=O)c1c(NC(NC(=O)c2ccco2)C(=O)c2ccc(Cl)cc2)sc2c1CCCC2` (stereo unspecified), the inhibition was 3.25% (inactive).

As for `Cc1ccc(NC(=O)c2sccc2C)cc1[N+](=O)[O-]`, the inhibition is 83.7% (active). As for `COc1ccc(C(=O)Nc2nc(-c3ccc(OC)cc3)c(-c3ccc([N+](=O)[O-])cc3)s2)cc1`, the figure is -0.702% (inactive).

Take `O=C(Nc1ccc(F)cc1)c1cc2c(s1)CCCC2`: the inhibition is 87% (active). With `Cc1nn(C)c(C(=O)NNC(=S)NC2CCCCC2)c1Cl`, the inhibition was 15.8% (inactive).

Turning to `COc1ccccc1C(CNC(=O)c1cccc(S(=O)(=O)Nc2ccc(F)cc2)c1)N(C)C` (stereo unspecified), the inhibition is -6.57% (inactive). `CC(C)NC(=O)c1ccc(Sc2ccccc2)c([N+](=O)[O-])c1`: the inhibition is 4.52% (inactive). Then `O=C(COC(=O)C12CC3CC(CC(O)(C3)C1)C2)NC12CC3CC(CC(C3)C1)C2`, with -5.6% (inactive); and `C/C(=N\NC(=O)CC(C)C)c1c(C(F)(F)F)[nH]n(-c2nc3ccccc3s2)c1=O`, with 98.7% (active); and `O=S(=O)(c1cccc(-c2nnc(SC(F)F)n2-c2ccccc2)c1)N1CCCCC1`, with 1.56% (inactive). Regarding `COc1cc(C#Cc2ccc3cc(CCCO)oc(=O)c3c2)cc(OC)c1`, the inhibition was 79.7% (active). Turning to `Cc1cccc(C)c1NC(=O)CNC(=O)c1ccc2c(c1)OCCO2`, the inhibition is -14.1% (inactive). As for `CC1=NNC(=O)C1CCC(=O)N/N=C(\C)c1ccc(Cl)cc1` (stereo unspecified), the figure is 0.851% (inactive); as for `O=C(N/N=C/c1cccc(O)c1)c1cc2c(ccc3ccccc32)o1`, -13.1% (inactive); as for `O=C(CN1C(=O)NC2(CCCC2)C1=O)NCC1CCCO1` (stereo unspecified), 4.93% (inactive). For the compound `O=c1ccc2cc(S(=O)(=O)NCCCc3ccccc3)ccc2[nH]1`, the inhibition was 4.36% (inactive). `CCOCCCNC(=O)C1(O)c2cc(Br)ccc2NC(=O)N1c1ccc(C)c(C)c1` (stereo unspecified): the inhibition is 8.05% (inactive).

For the compound `Nc1nonc1-c1noc(-c2ccc(Br)o2)n1`, the inhibition is 9.66% (inactive). For `CCOc1ccc(Oc2nc(C)cc(OC)n2)nn1`, the inhibition was -1.32% (inactive). Then `CC(NC(=O)COC(=O)c1ccc2ccccc2n1)c1ccccc1` (stereo unspecified), with -1.7% (inactive); and `N#CCCN(C(=O)COC(=O)c1ccc2c(c1)OCCO2)c1ccccc1`, with 3.84% (inactive); and `Cc1ccc(S(=O)(=O)NC[C@H]2O[C@@H](n3cnc4c(N)ncnc43)[C@H](O)[C@@H]2O)s1`, with 6.73% (inactive).

Consider `Clc1ccc(-c2csc(-c3ccncc3)n2)cc1`, for which the inhibition was -6.3% (inactive). On to `CC1CCN(C(=O)c2ccc(CSc3ccc(Cl)cc3)cc2)CC1`, for which the inhibition was -2.26% (inactive). In the case of `COc1ccc(N2CC(C(=O)NCCN3C(=O)S/C(=C\c4cccnc4)C3=O)CC2=O)c(OC)c1` (stereo unspecified), the inhibition was -2.06% (inactive). Consider `CC(OC(=O)c1ccc(Cl)cc1O)C(=O)NCCC1=CCCCC1` (stereo unspecified), for which the inhibition is -16.5% (inactive).
